# Screening results: PubChem, ICCB-Longwood Screening Facility, Harvard Medical School
# Sa helicase inh = S. aureus DNA helicase inhibition; purified S. aureus helicase, fluorescence unwinding assay; inhibition, % (concentration not given with the values); hit rate 0.05% among 120,000; AID 485395; in the data active = inhibition above about 25%, passing the limit was not always enough;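 also: 0% = mean of negative control wells and 100% = mean of positive control wells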
# Sa growth inh = inhibitors of Staphylococcus aureus growth at 42 °C; S. aureus RN4220 growth, OD600, 20 h; hits give low values; relative growth, % (no concentration beside the values); hit rate 0.53% among 170,000; AID 720641;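 active = relative growth at most 50% at the other temperature and 20+ points below 30 °C, or under 10% at both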
# * marks the source's active call; other numbers are inactive results; · = not tested or not shown. Compounds with a hit are over-represented: about 0.52% of the library has one in this group of screens.
SMILES,Sa helicase inh,Sa growth inh
C/C(=N/O)C12CCC(CC1)C2,·,87
N#Cc1c(NC(=O)c2cccnc2)sc2c1CCCC2,-9,79
CCCN1C2=S=C(CSc3nc4ccccc4n3CCC)C(=O)N2c2ccccc21,-20,86
CCOC(=O)C1=C(C)Nc2c(C(=O)Nc3ccc(OCC)cc3)cnn2C1c1cc(OC)ccc1OC (configuration not stated),-4,106
CCN(CC)S(=O)(=O)c1ccc2nnn(OCC(=O)NCc3ccccc3OC)c2c1,-10,80
Cc1ccc(S(=O)(=O)/N=C2\NC(=O)CS2)cc1,5,106
Oc1c(C(c2cccs2)N2CCCCC2)ccc2cccnc12 (configuration not stated),10,8.1*
O=C1NN(c2ccccc2)C(=O)/C1=C/c1ccc(SC2CCCCC2)o1,22,92
CCC(=O)Nc1nc2c(s1)CSc1ccccc1-2,26,6.6*
C=CCN(CC=C)S(=O)(=O)c1ccc(C(=O)Nc2nnc(-c3cc(C)ccc3C)o2)cc1,2,1.7*
Clc1cc2c(c3ncccc13)OCN(CCc1ccccc1)C2,14,95
CC1CN(Cn2nc(-c3ccc4c(c3)OCO4)oc2=S)CC(C)O1 (configuration not stated),-11,80
O=c1oc2ccc(Cl)cc2c(=O)n1-c1cccc(C(F)(F)F)c1,7,-0.7*
O=C(CSc1ccc(S(=O)(=O)N2CCN(Cc3ccccc3)CC2)cn1)NC(=O)NC1CCCC1,4,100
CSc1c(-c2ccc(Cl)cc2)[nH]c2ccccc12,·,21*
CSc1nnc(-c2ccncc2)n1-c1ccccc1C,-16,88
COc1cccc(CSc2nnc(Cc3cccs3)n2C2CCCCC2)c1,0,5.8*
COc1cccc(Cn2nnc3c(=O)[nH]c(C4CCN(C(=O)c5ccccc5)CC4)nc32)c1,8,0.8*
CO[C@H]1C=CO[C@@]2(C)Oc3c(C)c(O)c4c(O)c(c(C=NN5CCN(C6CCCC6)CC5)c(O)c4c3C2=O)NC(=O)C(C)=CC=C[C@H](C)[C@H](O)[C@@H](C)[C@@H](O)[C@@H](C)[C@H](OC(C)=O)[C@@H]1C,·,3.9*
O=C(Cc1ccc(F)cc1)N1CCC(c2nc3c(nnn3Cc3ccc(F)cc3)c(=O)[nH]2)CC1,·,57
COc1ccc(C(c2c(C)[nH]c3ccccc23)N2CCCC2)cc1 (configuration not stated),21,·
CC(C)S(=O)(=O)c1oc(-c2ccc(F)cc2)nc1S(=O)(=O)c1ccccc1,·,1.3*
CN1CCC(NC(=O)c2cccs2)CC1,1,109
Cc1nn(-c2ccc(F)cc2)c(Cl)c1/C=N/NC(=O)C1CC1,3,106
Cc1ccc(-c2nnc(NC(=O)c3ccc4c(c3)OCCO4)o2)c(C)c1,·,64
SMILES,Sa helicase inh,Sa growth inh
N#C/C(=C\c1ccc(F)cc1)c1c[nH]c2ccccc12,·,42*
CSc1cc(-c2ccccc2)[o+]c(-c2ccccc2)c1,8,93
Cc1[nH]nc(-c2ccc(O)c(C)c2O)c1Oc1ccccc1,-11,89
COC(=O)c1c(COc2ccccc2)n[nH]c1C,·,113
N#CC(C#N)=NNc1ccccc1C(N)=O,21,-0.5*
COc1ccccc1NC(=O)Cc1nc(CSc2nncn2C(C)C)cs1,-18,94
CCCNC(=O)CSc1nc(-c2ccccc2)cc(C(F)(F)F)n1,-3,97
CN(C)c1ccc(/C=C2\SC(=O)NC2=O)cc1,-22,·
CC1CN(S(=O)(=O)c2ccc(NC(=O)C(NC(=O)Cc3ccccc3)C(C)C)cc2)CC(C)O1 (configuration not stated),9,80
O=C(CCN1C(=O)c2ccccc2S1(=O)=O)Nc1ccc2c3c(cccc13)CC2,-4,115
CC(C)C(C)(C#N)NC(=O)CSc1nnc(-c2cccs2)n1N (configuration not stated),-14,81
NC(=O)c1c(NC(=O)C2=COCCO2)sc2c1CCCC2,22,·
COc1ccccc1C(=O)COC(=O)C(C)N=C1NS(=O)(=O)c2ccccc21 (configuration not stated),1,102
COc1cc(C)c(Cc2cnc(N)nc2N)cc1OC,·,-0.2*
O=C1N/C(=N\S(=O)(=O)c2ccccc2)S/C1=C/c1ccco1,15,75
CC(C)OC(=O)c1ccc2[nH]c3c(c2c1)CCCC3,10,34*
COc1ccc(Nc2[nH]nc(NC(=O)c3ccc(S(=O)(=O)N(C)C)cc3)c2C#N)cc1,6,79
CCNC(=O)c1ccc(-n2c(C)ccc2C)cc1,29*,112
O=C(Cc1ccccc1F)N1CCC(c2nc3c(nnn3Cc3ccc(F)cc3)c(=O)[nH]2)CC1,·,68
CO/N=C(/C(=O)NC1C(=O)N2C(C(=O)OC(C)OC(C)=O)=C(COC(N)=O)CSC12)c1ccco1 (configuration not stated),·,26
CC1CCN(S(=O)(=O)c2ccc(NC(=O)Nc3ccccc3)cc2)CC1,2,31*
N[C@@H](C(=O)N[C@@H]1C(=O)N2C(C(=O)O)=C(Cl)CS[C@H]12)c1ccccc1,·,-0.9*
CC(C)c1cc2cc(/C=C/C(=O)O)c(O)cc2o1,8,-0.3*
CCCN1C(=N)C(c2nc3ccccc3s2)=C(O)C1c1ccccc1 (configuration not stated),14,85
Cc1ccc(-n2sc3ccccc3c2=O)cc1,2,1.1*
SMILES,Sa helicase inh,Sa growth inh
COc1ccc(CCNC(=O)Cn2cnc3c(cnn3-c3ccccc3)c2=O)cc1OC,6,105
CN1C(=O)/C(=C2\SC(N3CCCCCC3)=NC2=O)c2ccccc21,43*,111
CC1(C)c2ssc(=S)c2-c2ccccc2N1C(=O)CSC#N,15,102
Cc1ccc(C)c(-c2nnc(NC(=O)c3ccccc3S(C)(=O)=O)o2)c1,6,2.0*
CC(=O)Oc1ccccc1C(=O)Nc1ccc(C(N)=O)cc1,13,103
CCN1C(C(=O)c2ccccc2)=C(OC(=O)c2ccc(Cl)cc2)c2ccccc2S1(=O)=O,·,53
CN(C)C(=O)c1cn(-c2ccccc2)nc1-c1cccs1,-14,81
CCCN1C(C(=O)c2ccccc2)=C(OC(=O)c2ccc(F)cc2)c2ccccc2S1(=O)=O,·,26
O=c1oc2ccccc2c(O)c1Cc1cc(Cl)c2cccnc2c1O,-15,128
O=C(COCC(=O)N1CCc2ccccc21)N1CCc2ccccc21,-16,111
CCN(CC)C(=O)c1sc(NC(=S)N(C)Cc2cn(CC)nc2C)c(C(=O)OC)c1C,4,0.8*
Cc1c(C)[n+]([O-])c2ccc3c(non3O)c12,9,1.9*
C=CCSc1nnc(-c2ccc(C(C)(C)C)cc2)n1Cc1ccco1,7,8.7*
